We go through 40 compounds from the supplement of paper PMC3414501.

Counter-ions that a name gives are not always drawn. A number with no mark means an inactive call.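 Rule for the calls: active = HIS4 sensitivity z-score above 5 vs DMSO controls; inactive = score 5 or below.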

In the assay the test system is S. cerevisiae NKY1551 his4x/his4B, sporulating. In words: HIS4 meiotic recombination assay sensitivity score (z-score vs DMSO controls); higher = stronger inhibition of sporulation/recombination, active = hit call of the paper. The procedure:
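NIH Clinical Collection compounds were added 1:100 from stock (about 100 µM final) to S. cerevisiae. Growth: average doubling time (AvgG) over 24 h of BY4741 (wild-type) or AD1-9 (drug-efflux-pump deficient) in rich media. HIS4: the his4x/his4B heteroallelic recombination reporter strain (SK1) was sporulated 5 h with compound at 30°C, then colony density was read on -his plates after 48 h. Sensitivity score = (compound − mean of 8 DMSO controls)/SD of DMSO controls. Hit cutoffs are >2 for growth and >5 for sporulation.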
As for `CC(Oc1c(Cl)cccc1Cl)C1=NCCN1` (stereo not given) [Lofexidine hydrochloride] (stock concentration (mM, diluted 1:100): 10), the “HIS4 meiotic recombination assay sensitivity score” value was 1.48.

`COc1cc([C@@H]2c3cc4c(cc3[C@@H](O[C@@H]3O[C@@H]5CO[C@@H](C)O[C@H]5[C@H](O)[C@H]3O)[C@H]3COC(=O)[C@H]23)OCO4)cc(OC)c1O` [Etoposide] (stock concentration (mM, diluted 1:100): 10): the “HIS4 meiotic recombination assay sensitivity score” value is 0.11.

Regarding `CNCC[C@@H](Oc1ccccc1C)c1ccccc1` [Atomexetine hydrochloride] (stock concentration (mM, diluted 1:100): 8.7), the “HIS4 meiotic recombination assay sensitivity score” value is 10.1 (active).

For `CCCCC(=O)N(Cc1ccc(-c2ccccc2-c2nnn[nH]2)cc1)[C@H](C(=O)O)C(C)C` [Valsartan] (stock concentration (mM, diluted 1:100): 10), the “HIS4 meiotic recombination assay sensitivity score” value is -0.5.

With `OCCOCCN1CCN(C2=Nc3ccccc3Sc3ccccc32)CC1` [Quetiapine hemifumarate] (stock concentration (mM, diluted 1:100): 7.7), the “HIS4 meiotic recombination assay sensitivity score” value was 5.3 (active).

Take `CCCc1c(OCCCCc2nnn[nH]2)ccc(C(C)=O)c1O` (stock concentration (mM, diluted 1:100): 10): the “HIS4 meiotic recombination assay sensitivity score” value was -2.23.

On to `CC(=O)Nc1ccc(CC(=O)O)cc1` [Actarit] (stock concentration (mM, diluted 1:100): 10), for which the “HIS4 meiotic recombination assay sensitivity score” value is 0.62.

`C[C@]12C=CC(=O)C=C1CC[C@@H]1[C@@H]2[C@@H](O)C[C@@]2(C)[C@H]1CC[C@]2(O)C(=O)COC(=O)CCC(=O)O` (stock concentration (mM, diluted 1:100): 10): the “HIS4 meiotic recombination assay sensitivity score” value was -0.86.

Consider `COc1ccccc1OCCNCC(O)COc1cccc2[nH]c3ccccc3c12` (stereo not given) [Carvedilol] (stock concentration (mM, diluted 1:100): 10), for which the “HIS4 meiotic recombination assay sensitivity score” value is 0.66.

Take `Nc1ccc(O)c(C(=O)O)c1` [Mesalamine] (stock concentration (mM, diluted 1:100): 10): the “HIS4 meiotic recombination assay sensitivity score” value was -2.13.

As to `O=C(O)/C=C/c1ccc(Cn2ccnc2)cc1` [Ozagrel hydrochloride] (stock concentration (mM, diluted 1:100): 8.6), the “HIS4 meiotic recombination assay sensitivity score” value was 0.54.

As for `CC(C(=O)O)c1ccc(CC2CCCC2=O)cc1` (stereo not given) [Loxoprofen sodium] (stock concentration (mM, diluted 1:100): 9.1), the “HIS4 meiotic recombination assay sensitivity score” value was -0.15.

Consider `O=C1c2c(O)cc(O)cc2OC(c2ccc(O)c(O)c2)C1O` (stereo not given) [Taxifolin] (stock concentration (mM, diluted 1:100): 10), for which the “HIS4 meiotic recombination assay sensitivity score” value was -0.97.

With `Cc1cc2c(s1)Nc1ccccc1N=C2N1CCN(C)CC1` [Olanzapine] (stock concentration (mM, diluted 1:100): 9.9), the “HIS4 meiotic recombination assay sensitivity score” value was 1.61.

Regarding `COCCCC/C(=N\OCCN)c1ccc(C(F)(F)F)cc1` [Fluvoxamine] (stock concentration (mM, diluted 1:100): 7.7), the “HIS4 meiotic recombination assay sensitivity score” value is 8.08 (active).

As to `Nc1nc(Cl)nc2c1ncn2[C@H]1C[C@H](O)[C@@H](CO)O1` [2-Chloro-2-Deoxyadenosine] (stock concentration (mM, diluted 1:100): 10), the “HIS4 meiotic recombination assay sensitivity score” value is -1.07.

`CC(C)(C)NC(=O)[C@H]1CC[C@H]2[C@@H]3CC[C@H]4NC(=O)C=C[C@]4(C)[C@H]3CC[C@]12C` [Finasteride] (stock concentration (mM, diluted 1:100): 10): the “HIS4 meiotic recombination assay sensitivity score” value was 3.09.

Take `O=C(NCCO[N+](=O)[O-])c1cccnc1` [Nicorandil] (stock concentration (mM, diluted 1:100): 10): the “HIS4 meiotic recombination assay sensitivity score” value is 0.03.

For `CCN1CCN(c2cc3c(cc2F)c(=O)c(C(=O)O)cn3C2CC2)CC1` [Enrofloxacin] (stock concentration (mM, diluted 1:100): 10), the “HIS4 meiotic recombination assay sensitivity score” value was 1.36.

Consider `Cc1ncc([N+](=O)[O-])n1CCO` [Metronidazole] (stock concentration (mM, diluted 1:100): 10), for which the “HIS4 meiotic recombination assay sensitivity score” value was 0.15.

In the case of `C[C@]12CC[C@@H]3c4ccc(OS(=O)(=O)O)cc4CC[C@H]3[C@@H]1CCC2=O` (stock concentration (mM, diluted 1:100): 10), the “HIS4 meiotic recombination assay sensitivity score” value was 1.4.

As to `CC(C)c1ccc2oc3nc(N)c(C(=O)O)cc3c(=O)c2c1` [Amlexanox] (stock concentration (mM, diluted 1:100): 10), the “HIS4 meiotic recombination assay sensitivity score” value is 0.07.

On to `CC#C[C@]1(O)CC[C@H]2[C@@H]3CCC4=CC(=O)CCC4=C3[C@@H](c3ccc(N(C)C)cc3)C[C@@]21C` [Mifepristone] (stock concentration (mM, diluted 1:100): 10), for which the “HIS4 meiotic recombination assay sensitivity score” value is 2.99.

With `CC(=O)CCCCn1c(=O)c2c(ncn2C)n(C)c1=O` [Pentoxifylline] (stock concentration (mM, diluted 1:100): 10), the “HIS4 meiotic recombination assay sensitivity score” value was -0.42.

`CN1[C@@H](CC(=O)c2ccccc2)CCC[C@H]1C[C@H](O)c1ccccc1` [Lobeline hydrochloride] (stock concentration (mM, diluted 1:100): 10): the “HIS4 meiotic recombination assay sensitivity score” value was 0.57.

Turning to `NC(N)=NC(=O)c1nc(Cl)c(N)nc1N` (stock concentration (mM, diluted 1:100): 8.2), the “HIS4 meiotic recombination assay sensitivity score” value is 2.44.

Take `CO[C@H]1/C=C/O[C@@]2(C)Oc3c(C)c(O)c4c(O)c(c(/C=N/N5CCN(C6CCCC6)CC5)c(O)c4c3C2=O)NC(=O)/C(C)=C\C=C\[C@H](C)[C@H](O)[C@@H](C)[C@@H](O)[C@@H](C)[C@H](OC(C)=O)[C@@H]1C` [Rifapentine] (stock concentration (mM, diluted 1:100): 10): the “HIS4 meiotic recombination assay sensitivity score” value was -0.69.

As to `Cc1c(C(=O)NN2CCCCC2)nn(-c2ccc(Cl)cc2Cl)c1-c1ccc(I)cc1` (stock concentration (mM, diluted 1:100): 10), the “HIS4 meiotic recombination assay sensitivity score” value is 1.13.

In the case of `O=C(O)c1cc(/N=N/c2ccc(S(=O)(=O)Nc3ccccn3)cc2)ccc1O` [Sulfasalazine] (stock concentration (mM, diluted 1:100): 10), the “HIS4 meiotic recombination assay sensitivity score” value is -0.54.

As for `CC(=O)O[C@H]1C[C@@H]2CC[C@@H]3[C@H](CC[C@@]4(C)[C@H]3C[C@H]([N+]3(C)CCCCC3)[C@@H]4OC(C)=O)[C@@]2(C)C[C@@H]1N1CCCCC1` [Vecuronium bromide] (stock concentration (mM, diluted 1:100): 10), the “HIS4 meiotic recombination assay sensitivity score” value was -1.64.

Take `N[C@@H](C(=O)N[C@@H]1C(=O)N2C(C(=O)O)=C(Cl)CS[C@H]12)c1ccccc1` [Cefaclor] (stock concentration (mM, diluted 1:100): 10): the “HIS4 meiotic recombination assay sensitivity score” value was 1.51.

With `CN1C(C(=O)Nc2ccccn2)=C(O)c2ccccc2S1(=O)=O` [Piroxicam] (stock concentration (mM, diluted 1:100): 10), the “HIS4 meiotic recombination assay sensitivity score” value was 0.11.

For the compound `C[C@H]1COc2c(N3CCN(C)CC3)c(F)cc3c(=O)c(C(=O)O)cn1c23` [Levofloxacin] (stock concentration (mM, diluted 1:100): 10), the “HIS4 meiotic recombination assay sensitivity score” value was 0.16.

In the case of `CC(C)NCC(O)COc1ccc(COCCOC(C)C)cc1` (stereo not given) [Bisoprolol fumarate] (stock concentration (mM, diluted 1:100): 8.5), the “HIS4 meiotic recombination assay sensitivity score” value was -0.11.

On to `CCC1=C(C)CN(C(=O)NCCc2ccc(S(=O)(=O)NC(=O)N[C@H]3CC[C@H](C)CC3)cc2)C1=O` [Glimepiride] (stock concentration (mM, diluted 1:100): 7.7), for which the “HIS4 meiotic recombination assay sensitivity score” value is 1.27.

With `COc1ccnc(C[S+]([O-])c2nc3cc(OC(F)F)ccc3[nH]2)c1OC` (stereo not given) [Pantoprazole sodium] (stock concentration (mM, diluted 1:100): 10), the “HIS4 meiotic recombination assay sensitivity score” value is 0.54.

As for `CC(C)(C)NCC(O)c1ccc(O)c(CO)c1` (stereo not given) [Salbutamol sulfate] (stock concentration (mM, diluted 1:100): 9.7), the “HIS4 meiotic recombination assay sensitivity score” value was -0.65.

For the compound `CC(C)C[C@H](NC(=O)[C@@H](COC(C)(C)C)NC(=O)[C@H](Cc1ccc(O)cc1)NC(=O)[C@H](CO)NC(=O)[C@H](Cc1c[nH]c2ccccc12)NC(=O)[C@H](Cc1cnc[nH]1)NC(=O)[C@@H]1CCC(=O)N1)C(=O)N[C@@H](CCCNC(=N)N)C(=O)N1CCC[C@H]1C(=O)NNC(N)=O` [Goserelin acetate] (stock concentration (mM, diluted 1:100): 9.6), the “HIS4 meiotic recombination assay sensitivity score” value is -1.25.

Take `O=C1CN2Cc3c(ccc(Cl)c3Cl)N=C2N1` [Anagrelide hydrochloride] (stock concentration (mM, diluted 1:100): 8.8): the “HIS4 meiotic recombination assay sensitivity score” value is -0.8.

Regarding `CN(C)CCc1c[nH]c2ccc(C[C@H]3COC(=O)N3)cc12` [Zolmitriptan] (stock concentration (mM, diluted 1:100): 10), the “HIS4 meiotic recombination assay sensitivity score” value is 0.22.
